# Source: PubChem
# HPGD block: blocks human HPGD enzyme activity; P15428; purified HPGD, NADH fluorescence kinetic, PGE2 substrate; Potency, µM, actives largely listed as inhibitors; 150,000 compounds, 4.3% hits; AID 894
# Target sequence (P15428 whole entry, looked up): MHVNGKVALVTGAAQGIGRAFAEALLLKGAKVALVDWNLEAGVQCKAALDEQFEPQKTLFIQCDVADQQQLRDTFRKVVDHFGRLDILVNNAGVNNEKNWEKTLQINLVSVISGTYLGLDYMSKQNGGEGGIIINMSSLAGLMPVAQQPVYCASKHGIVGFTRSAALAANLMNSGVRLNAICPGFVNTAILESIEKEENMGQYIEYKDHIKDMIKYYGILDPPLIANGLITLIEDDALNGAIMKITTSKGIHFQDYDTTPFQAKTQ
#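 20 nM HPGD preincubated 15 min at room temperature with compound in 50 mM Tris-HCl pH 8, 0.01% Tween 20. Started with 1 mM NAD+ and 30 uM prostaglandin E2; NADH fluorescence (360/450 nm) read 5 times over 30-s intervals, last minus first.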
# Tau fibril FP: blocks human tau fibril formation measured by polarization | 280,000 compounds, 0.39% hits | P10636 | K18 P301L tau heparin fibrillization, Alexa594 FP, 6 h | Potency, µM (series often up to 57.7 µM), hits mostly inhibitors | AID 1468; active = well fitted curve in the direction sought with a large enough effect; inconclusive = small, poorly fitted or top-dose-only effect, or another doubt; inactive = no such curve, though single readings can be large; an effect the other way counts as inactive or inconclusive; also: nearly all actives have a fitted effect of over 55% in size
#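 Steps: dispense K18 P301L tau (15 uM plus 0.24 uM Alexa 594 tracer, final) in pH 7 sodium acetate; add compound; add heparin (20 uM final); incubate 6 hr, 37 C; add ThT (30 uM final); after 1 hr ambient, read FP.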
# ALDH1A1 block: blocks purified human ALDH1A1 activity. AID 1030. Potency, µM (series often up to 75.3 µM), hits mostly inhibitors. P00352. 220,000 compounds, 7.3% hits. Purified ALDH1A1, NADH fluorescence, propionaldehyde substrate
# Tau fluor cs: counter-screen for tau fibril formation inhibitors; Potency, µM (titrated, usually from 57.7 µM); tau K18 P301L Alexa594 fluorescence, heparin fibrillization; 280,000 compounds, 0.93% hits; active = well fitted curve in the direction sought with a large enough effect; inconclusive = small, poorly fitted or top-dose-only effect, or another doubt; inactive = no such curve, though single readings can be large; an effect the other way counts as inactive or inconclusive; also: nearly all actives have a fitted effect of over 55% in size
#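 Human K18 P301L tau (15 uM unlabeled plus 0.24 uM Alexa 594-labeled, final) in 100 mM sodium acetate pH 7 was mixed with compound and 20 uM heparin and incubated 6 hr at 37 C.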
# Tau fibril ThT: blocks human tau fibril formation measured by thioflavin T. P10636. recombinant tau K18 P301L (four-repeat tau fragment), heparin-induced fibrillization, ThT fluorescence. Potency, µM (top dose mostly 57.4 µM), actives largely listed as inhibitors. 270,000 compounds, 2.1% hits; active = well fitted curve in the direction sought with a large enough effect; inconclusive = small, poorly fitted or top-dose-only effect, or another doubt; inactive = no such curve, though single readings can be large; an effect the other way counts as inactive or inconclusive; also: nearly all actives have a fitted effect of over 55% in size
#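 Heparin-induced fibrillization of the P301L-mutant K18 repeat-domain fragment of human tau was followed by ThT binding in quantitative high-throughput format.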
# JMJD2E inh: JMJD2E (human) inhibition. JMJD2E catalytic domain, FDH-coupled NADH fluorescence (FDH is formaldehyde dehydrogenase). Potency, µM (highest dose often 57.1 µM), most hits filed as inhibitors. 230,000 compounds, 1.6% hits; also: nearly all actives have a fitted effect of over 50% in size
# Target sequence (B2RXH2 1-337 limits assumed): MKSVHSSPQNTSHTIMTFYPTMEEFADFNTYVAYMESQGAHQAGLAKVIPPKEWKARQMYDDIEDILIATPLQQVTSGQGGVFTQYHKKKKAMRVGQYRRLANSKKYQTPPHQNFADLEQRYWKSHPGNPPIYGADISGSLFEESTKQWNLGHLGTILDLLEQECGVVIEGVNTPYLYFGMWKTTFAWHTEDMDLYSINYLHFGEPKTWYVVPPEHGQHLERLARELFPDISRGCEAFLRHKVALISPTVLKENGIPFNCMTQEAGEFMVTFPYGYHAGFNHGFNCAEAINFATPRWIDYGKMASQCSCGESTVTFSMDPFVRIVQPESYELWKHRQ
# A number is an active result; - = inactive; ? = inconclusive; . = not tested or not shown; [ ] = remark or other dose. Shown are actives, neighbours in structure and some others; about 9.9% of the full set was active somewhere. Unless noted, calls follow the shape of the dose curve; as a rule, active = well fitted inhibition curve with a large enough effect (not every such curve was filed as active); inconclusive = small, poorly fitted or top-dose-only effect, or another doubt; inactive = no such curve, though single readings can be large or run the other way.
SMILES,HPGD block,Tau fibril FP,ALDH1A1 block,Tau fluor cs,Tau fibril ThT,JMJD2E inh
COC(=O)c1ccc(CN(C(C)=O)c2ccccc2)o1,-,-,20µM,-,-,-
O=C(NCc1ccc2c(c1)OCO2)C1CCC(CNS(=O)(=O)c2ccc(Cl)cc2)CC1 (centres undefined),-,-,-,-,-,-
Cc1onc(-c2ccccc2Cl)c1NC(=O)NCc1cccs1,.,-,.,-,-,-
CCOc1ccc(C2C(=O)N(C3CCCCCC3)CC(=O)N2CCc2ccc(OC)c(OC)c2)cc1OC (centres undefined),.,-,.,-,-,.
Cc1c(N2C(=O)/C(=C\c3ccc(N(C)C)cc3)N(C)C2=S)c(=O)n(-c2ccccc2)n1C,-,-,4.47µM,-,14.1µM,-
O=C1C(Nc2ccccc2)=C2CCCC=C2N1c1ccccc1,.,-,12.6µM,-,-,-
CC(C)C1S/C(=N/N=C/c2cccs2)NC1=O (centres undefined),25.1µM,-,?,-,-,-
Cc1cc(C)cc(OCC(=O)OCC(=O)NCc2ccco2)c1,-,?,35.5µM,-,-,-
Cc1[nH]n(-c2ccc(Cl)cc2)c(=O)c1/C=N/c1nnc(-c2ccccc2)s1,28µM,-,-,-,-,-
c1ccc(COC(CN2CCCCCC2)CN2CCCCCC2)cc1,.,-,.,-,-,-
COc1ccc(CN(C(=O)c2nsc(Cl)c2Cl)C(C(=O)NC2CCCCC2)c2ccc(OC)cc2)cc1 (centres undefined),-,-,7.1µM,-,-,-
CCn1cc(C(=O)N2CCN(c3ccccc3F)CC2)c(=O)c2ccc(C)nc21,.,-,-,-,-,-
N=C(N)c1ccc(Cl)cc1,.,-,-,-,-,-
COc1ccc(N2CCN(Cc3nc4sc(C)c(C)c4c(=O)[nH]3)CC2)cc1,.,-,-,-,-,-
CN(CC(=O)Nc1ccc(C(N)=O)cc1)CC(=O)Nc1ccccc1Cl,-,-,-,-,-,-
Nc1[nH]n2c(=O)cc(-c3ccccc3)nc2c1N=Nc1ccccc1,-,-,-,?,5.01µM,-
COc1cc(S(=O)(=O)NCCc2c(C)[nH]c3ccc(C)cc23)ccc1Br,.,?,.,14.1µM[quencher],?,.
COC(=O)CSC1=C(C#N)C(c2ccc(C)cc2)C2=C(CCCC2=O)N1 (centres undefined),-,-,?,-,-,?
NS(=O)(=O)c1ccc(N=Nc2c[nH]c(=O)c(O)c2)cc1,-,?,?,?,2.5µM,32µM
CCOC(=O)N1CCN(C(=O)Cc2ccc(Cl)cc2)CC1,.,-,-,-,-,-
CCOc1ccc(NC(=S)N(CCCN2CCOCC2)Cc2cn(C)c3ccccc23)cc1,-,-,4µM,-,-,-
Cc1ccc(NC(=O)C(c2ccccc2)N2Cc3ccccc3C2=O)cc1Cl (centres undefined),.,?,.,-,-,.
CCCC(=O)N1CCN(c2ccc(NC(=O)c3ccc(Br)o3)cc2)CC1,-,-,-,-,?,-
Cc1ccc(-c2n[nH]c(=O)c3ccccc23)cc1S(=O)(=O)NCCN1CCOCC1,13µM,-,-,-,-,-
CCC(=O)N1c2ccccc2CC1C(=O)NCc1cccc(OC)c1OC (centres undefined),.,-,.,-,-,.
SMILES,HPGD block,Tau fibril FP,ALDH1A1 block,Tau fluor cs,Tau fibril ThT,JMJD2E inh
O=C(CC1(c2ccc(Cl)cc2)C2CC3CC(C2)CC1C3)NCCO (centres undefined),.,-,13µM,-,-,-
Nc1n[nH]c(N)c1N=Nc1ccc(F)cc1,.,-,-,?,?,-
Cc1ccc(Nc2ccc(NCc3ccccc3)nn2)cc1C,-,?,-,?,?,-
COC(=O)c1c(-c2ccc(C)cc2)csc1NC(=S)NC(=O)c1cc(OC)cc(OC)c1,-,?,20µM,-,-,-
O=C(Nc1ccc(Cl)c(Cl)c1)Nc1nnc(CSc2ccccc2)s1,-,3.5µM,-,-,-,-
CCOC(=O)C1(Cc2ccc(Cl)cc2)CCN(C(=O)c2sc(C)nc2C)CC1,.,-,35.5µM,-,-,-
O=S(=O)(c1cccc(C(F)(F)F)c1)N1c2ccccc2-n2cccc2[C@H]1c1cccnc1,-,.,-[13.5 µM],.,.,.
COc1ccccc1CN1CCCC2(CCN(S(=O)(=O)c3ccccc3)CC2)C1,-,.,-,.,.,.
COc1cc2oc(=O)cc(C)c2c(OC)c1OC,-,-,?,-,-,-
Cn1c(=O)cc(SCC(=O)N2CCN(c3ccc(F)cc3)CC2)c2ccc(Cl)cc21,.,-,.,-,-,.
COC(=O)c1c(NC(=O)CS(=O)(=O)c2ccc(C)cc2)sc2c1CCCCC2,.,-,.,-,-,.
Cc1ccc(NC(=O)CCSc2nnnn2-c2ccc3c(c2)OCO3)cc1C,-,-,13µM,?,-,-
Nc1nc(N)nc(-c2ccccc2)n1,-,-,-,-,-,-
O=C(Nc1nc(-c2ccccc2)cs1)c1ccc2c(=O)n3c(nc2c1)CCCCC3,.,-,28µM,-,-,?
C/C(N)=C(/C#N)C(=O)CSc1nnc(Nc2ccccc2C)s1,28µM,-,?,-,-,-
CC1=C(C(=O)Nc2ccccc2)C(c2ccncc2)C(C#N)=C(SCC(=O)NC(C)C)N1 (centres undefined),-,-,?,-,-,-
COc1ccc(C)cc1-n1cnc2cc(C(=O)NC3CCCCCC3)ccc21,.,-,.,-,?,.
O=C(NCCc1ccc(Cl)cc1)C1CCN(S(=O)(=O)c2cccs2)CC1,-,-,?,-,-,-
COc1cc(-c2cc3n(C)c(C)c(CCC(=O)NC4CCC(C)CC4)c(=O)n3n2)cc(OC)c1OC (centres undefined),.,-,.,-,-,.
CCC(=O)N1CCN(c2ccc(NC(=S)NC(=O)c3ccc(OC)c([N+](=O)[O-])c3)cc2)CC1,.,?,11µM,?,2.5µM,-
Cc1ccccc1-n1c(N)c(C(=O)Nc2ccc(F)cc2)sc1=S,.,-,20µM,-,-,-
CC(C)NC(=S)N/N=C/c1cc(Br)ccc1O,?,-,?,?,-,25.1µM
Cn1c(Oc2ccc(F)cc2F)c(C=O)c2ccccc21,.,-,?,-,-,-
O=c1nc(N/N=C/c2c[nH]c3ccccc23)cn[nH]1,.,-,.,-,.,-
COc1ccccc1C(=O)Nc1onc(C)c1C#N,.,-,?,-,-,-
SMILES,HPGD block,Tau fibril FP,ALDH1A1 block,Tau fluor cs,Tau fibril ThT,JMJD2E inh
CC(C)[C@@H]1NC(=O)c2cc([N+](=O)[O-])cc(I)c2NCC[C@@H](C(N)=O)NC(=O)[C@H](CO)NC1=O,-,-,-,-,-,-
CCCCN(C)CC(O)Cn1cc(/C=C/C(=O)c2ccc(C)cc2)c2ccccc21 (centres undefined),.,-,.,?,14µM,.
Cn1cc(C=C2C(=O)Nc3cccnc32)c2ccccc21,-,-,-,?,10µM,.
CC1=C(C(=O)Nc2cccnc2)C(c2ccccc2)n2nc(SCc3ccccc3)nc2N1 (centres undefined),.,?,.,-,-,.
CNc1nc(SCc2ccccc2Cl)nc2c1CCCC2,-,-,-,-,-,-
O=C1C=CC(=O)N1N(c1ccccc1)c1ccccc1,1.4µM,-,3.5µM,-,-,-
